# From PubChem BioAssay AID1159580 (chemical genetic matrix, 2015)
# Several values for one entry are separate records, joined by “and”; a condition that tells them apart may be missing. Identical values can stand only once. Screen size: about 5,500 compounds; about 2,000 (36%) were called active. Inconclusive results (about 18%) are left out. No stated cut-off is given here; in the data, active means normalized growth mostly below about 0.91 (no sharp cut-off); inconclusive means no clear call, values can overlap the other calls; inactive means mostly above about 0.92. This is one part of the list.
# Test: chemical genetic growth profiling, strain panel (AID 1159580);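 further: tested at 20 µM; growth read once vehicle control cultures reached saturation at 30 °C; 1 = growth at the plate median or of vehicle wells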
# Settings: S. cerevisiae deletion strains, growth OD
smiles,measurement,setting,value
C=C[C@@](C)(O)CCC1C(=C)CCC2[C@@](C)(CO)CCC[C@]12C (stereo partly drawn),normalized growth,"locus YAL021C, strain ccr4, stronger effect = lower value",0.994 (inactive)
same,normalized growth,"locus YAL026C, strain drs2, stronger effect = lower value",0.972 (inactive)
same,normalized growth,"locus YAL030W, strain snc1, stronger effect = lower value",1.07 (inactive)
same,normalized growth,"locus YBL061C, strain skt5, stronger effect = lower value",1.06 (inactive)
same,normalized growth,"locus YBR009C, strain hhf1, stronger effect = lower value",0.925 (inactive)
same,normalized growth,"locus YBR021W, strain FUR4, stronger effect = lower value",0.772 (active)
same,normalized growth,"locus YBR023C, strain chs3, stronger effect = lower value",1.02 (inactive)
same,normalized growth,"locus YBR171W, strain sec66, stronger effect = lower value",1.08 (inactive)
same,normalized growth,"locus YBR229C, strain ROT2, stronger effect = lower value",1.06 (inactive)
same,normalized growth,"locus YBR231C, strain swc5, stronger effect = lower value",1.12 [resistant] (active)
same,normalized growth,"locus YBR279W, strain paf1, stronger effect = lower value",0.997 (inactive)
same,normalized growth,"locus YCL011C, strain gbp2, stronger effect = lower value",1.02 (inactive)
same,normalized growth,"locus YCL016C, strain dcc1, stronger effect = lower value",0.974 (inactive)
same,normalized growth,"locus YCL029C, strain bik1, stronger effect = lower value",0.972 (inactive)
same,normalized growth,"locus YCL061C, strain MRC1, stronger effect = lower value",0.963 (inactive)
same,normalized growth,"locus YCL069W, strain vba3, stronger effect = lower value",1.03 (inactive)
same,normalized growth,"locus YCR088W, strain abp1, stronger effect = lower value",1.06 (inactive)
same,normalized growth,"locus YDL005C, strain med2, stronger effect = lower value",1.05 (inactive)
same,normalized growth,"locus YDL035C, strain GPR1, stronger effect = lower value",0.794 (active)
same,normalized growth,"locus YDL040C, strain nat1, stronger effect = lower value",1.08 [resistant] (active)
same,normalized growth,"locus YDL074C, strain BRE1, stronger effect = lower value",0.982 (inactive)
same,normalized growth,"locus YDL101C, strain DUN1, stronger effect = lower value",1.05 (inactive)
same,normalized growth,"locus YDL134C, strain PPH21, stronger effect = lower value",0.979 (inactive)
same,normalized growth,"locus YDL185W, strain tfp1, stronger effect = lower value",1.02 (inactive)
same,normalized growth,"locus YDL192W, strain arf1, stronger effect = lower value",0.989 (inactive)
same,normalized growth,"locus YDR001C, strain nth1, stronger effect = lower value",1.08 [resistant] (active)
same,normalized growth,"locus YDR069C, strain doa4, stronger effect = lower value",1.05 (inactive)
same,normalized growth,"locus YDR101C, strain arx1, stronger effect = lower value",0.915 (active)
same,normalized growth,"locus YDR137W, strain rgp1, stronger effect = lower value",0.758 (active)
same,normalized growth,"locus YDR150W, strain NUM1, stronger effect = lower value",1.09 (inactive)
same,normalized growth,"locus YDR159W, strain sac3, stronger effect = lower value",0.997 (inactive)
same,normalized growth,"locus YDR162C, strain NBP2, stronger effect = lower value",0.84 (inactive)
same,normalized growth,"locus YDR195W, strain ref2",1.25 [resistant] (active)
same,normalized growth,"locus YDR297W, strain sur2, stronger effect = lower value",1.04 (inactive)
same,normalized growth,"locus YDR318W, strain mcm21, stronger effect = lower value",0.99 (inactive)
same,normalized growth,"locus YDR334W, strain swr1, stronger effect = lower value",1.1 [resistant] (active)
same,normalized growth,"locus YDR335W, strain msn5, stronger effect = lower value",0.982 (inactive)
same,normalized growth,"locus YDR388W, stronger effect = lower value",1.02 (inactive)
same,normalized growth,"locus YDR392W, strain spt3, stronger effect = lower value",0.833 (inactive)
same,normalized growth,"locus YDR502C, strain sam2, stronger effect = lower value",0.985 (inactive)
same,normalized growth,"locus YEL003W, strain gim4, stronger effect = lower value",0.948 (inactive)
same,normalized growth,"locus YEL037C, strain rad23, stronger effect = lower value",1.05 (inactive)
same,normalized growth,"locus YEL061C, strain CIN8 (second series), stronger effect = lower value",1.07 (inactive)
same,normalized growth,"locus YEL061C, strain CIN8, stronger effect = lower value",1.07 (inactive)
same,normalized growth,"locus YER015W, strain faa2, stronger effect = lower value",1 (inactive)
same,normalized growth,"locus YER016W, strain bim1, stronger effect = lower value",1.05 (inactive)
same,normalized growth,"locus YER110C, stronger effect = lower value",1.06 (inactive)
same,normalized growth,"locus YER111C, strain swi4, stronger effect = lower value",1.07 (inactive)
same,normalized growth,"locus YER155C, strain BEM2 (second series), stronger effect = lower value",1.22 [resistant] (active)
same,normalized growth,"locus YER155C, strain BEM2, stronger effect = lower value",1.09 [resistant] (active)
same,normalized growth,"locus YER167W, strain BCK2, stronger effect = lower value",1.01 (inactive)
same,normalized growth,"locus YFR010W, strain ubp6, stronger effect = lower value",1.07 (inactive)
same,normalized growth,"locus YGL078C, strain dbp3, stronger effect = lower value",0.871 (active)
same,normalized growth,"locus YGL086W, strain mad1, stronger effect = lower value",1 (inactive)
same,normalized growth,"locus YGL167C, strain pmr1, stronger effect = lower value",1.06 (inactive)
same,normalized growth,"locus YGL173C, strain kem1, stronger effect = lower value",0.913 (inactive)
same,normalized growth,"locus YGL227W, strain vid30, stronger effect = lower value",1.06 (inactive)
same,normalized growth,"locus YGL240W, strain doc1, stronger effect = lower value",0.974 (inactive)
same,normalized growth,"locus YGL248W, strain PDE1, stronger effect = lower value",0.982 (inactive)
same,normalized growth,"locus YGL253W, strain hxk2, stronger effect = lower value",1.02 (inactive)
same,normalized growth,"locus YGR078C, strain PAC10, stronger effect = lower value",1.02 (inactive)
same,normalized growth,"locus YGR135W, strain pre9, stronger effect = lower value",0.992 (inactive)
same,normalized growth,"locus YGR252W, strain gcn5, stronger effect = lower value",0.92 (inactive)
same,normalized growth,"locus YHR013C, strain ard1, stronger effect = lower value",1.11 (inactive)
same,normalized growth,"locus YHR027C, strain rpn1, stronger effect = lower value",1.02 (inactive)
same,normalized growth,"locus YHR030C, strain SLT2, stronger effect = lower value",1.09 [resistant] (active) and 0.872 (inactive)
same,normalized growth,"locus YHR079C, strain IRE1 (second series), stronger effect = lower value",1.05 (inactive)
same,normalized growth,"locus YHR079C, strain IRE1, stronger effect = lower value",0.862 (inactive)
same,normalized growth,"locus YHR094C, strain hxt1, stronger effect = lower value",1.04 (inactive)
same,normalized growth,"locus YHR129C, strain ARP1, stronger effect = lower value",1.05 (inactive)
same,normalized growth,"locus YHR142W, strain chs7, stronger effect = lower value",1.01 (inactive)
same,normalized growth,"locus YHR200W, strain rpn10, stronger effect = lower value",1.02 (inactive)
same,normalized growth,"locus YIL066C, strain RNR3, stronger effect = lower value",0.996 (inactive)
same,normalized growth,"locus YIL073C, strain SPO22, stronger effect = lower value",1.01 (inactive)
same,normalized growth,"locus YIL125W, strain kgd1, stronger effect = lower value",0.973 (inactive)
same,normalized growth,"locus YIR030C, strain dcg1, stronger effect = lower value",1.05 (inactive)
same,normalized growth,"locus YJL092W, strain hpr5, stronger effect = lower value",1.02 (inactive)
same,normalized growth,"locus YJL095W, strain BCK1 (second series), stronger effect = lower value",1.07 (inactive)
same,normalized growth,"locus YJL095W, strain BCK1, stronger effect = lower value",1.02 (inactive) and 0.886 (inactive)
same,normalized growth,"locus YJL115W, strain asf1, stronger effect = lower value",1.07 (inactive)
same,normalized growth,"locus YJL129C, strain trk1, stronger effect = lower value",1.02 (inactive)
same,normalized growth,"locus YJL134W, strain LCB3, stronger effect = lower value",1.07 (inactive)
same,normalized growth,"locus YJL154C, strain vps35, stronger effect = lower value",1.09 [resistant] (active)
same,normalized growth,"locus YJL164C, strain tpk1, stronger effect = lower value",0.963 (inactive)
same,normalized growth,"locus YJL166W, strain qcr8, stronger effect = lower value",0.968 (inactive)
same,normalized growth,"locus YJL168C, strain set2, stronger effect = lower value",1.07 (inactive)
same,normalized growth,"locus YJL187C, strain SWE1 (second series), stronger effect = lower value",0.995 (inactive)
same,normalized growth,"locus YJL187C, strain SWE1, stronger effect = lower value",1.01 (inactive)
